From PubChem BioAssay (NCI)
About 79,000 compounds went through this panel and 15% of them were active in at least one assay; those are over-represented in the sample as a whole. Unmarked numbers belong to inactive results. Cut-off read from the data, not from the text of the source: active = growth inhibition above about 70%; inactive = the rest.

Test: NCI Yeast Anticancer Drug Screen. Data for the rad50 strain (AID 155);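 note: 0% = growth of vehicle-only cultures of the same strain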
Settings: S. cerevisiae rad50 strain growth inhibition; at 50.0 µM; stronger effect = higher value
Outline: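 Growth of the mutant yeast was measured after compound exposure and referenced to vehicle-treated cultures.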

| SMILES | growth inhibition |
| --- | --- |
| O=C1CSc2nc3ccc(Br)cc3c(=O)n21 | 16% |
| CC(C)(C)c1ccnc(C(O)(C(F)(F)F)C(F)(F)F)c1 | -3.4% |
| N/C(=N\N=C\C1CC2C=CC1C2)NO (centres undefined) | 5.3% |
| CC1SC2=NC3=C(c4ccccc4C3=O)C(c3ccc(Br)cc3)N2C1=O (centres undefined) | -37.5% |
| CC(C)C(O)C[N+](=O)[O-] (centres undefined) | 66.3% |
| Cc1cc2nc3c(=O)[nH]c(=O)nc-3n(CCOC(=O)CCC(=O)O)c2cc1C | -8.35% |
| Cc1cc(=O)c2c(Br)ccc(Br)c2[nH]1 | 3.5% |
| CC(C=O)CCC(C)(O)C=O (centres undefined) | -9.4% |
| c1ccc(CC2=NCCc3ccccc32)cc1 | -16.4% |
| NC(=O)c1ccccc1NC(=O)C(=O)C(c1cnc2ccc([N+](=O)[O-])cc2n1)[N+](=O)[O-] (centres undefined) | 9.7% |
| CCCOC(=O)CC(CC(=O)OCCC)C(=O)OCCC | -10.9% |
| CN(C)NC1=C([N+](=O)[O-])C=NN(c2ccccc2)C1 | 15% |
| O=C1c2ccc3ccccc3c2C(=O)c2ccc3ccccc3c21 | -20.6% |
| Clc1nnc(-c2ccccc2)s1 | 2.3% |
| CCCCc1ccc2[n+](c1)C(C(=O)OCC)=PC2 (centres undefined) | -18.1% |
| COC(=O)/C(=N/O)C(C(=O)C=C(C)C)C(=O)C(=O)Nc1nc2ccc([N+](=O)[O-])cc2s1 (centres undefined) | 18% |
| COCOS(C)(=O)=O | -4.05% |
| COC(=O)C1CC[N-]CC1.COC(=O)C1CC[N-]CC1.[Cl][Pt+2][Cl] | -0.15% |
| Cc1cccc(C)[n+]1[O-] | 1.6% |
| NC(=S)n1nc(-c2ccccc2)c(N=Nc2ccccc2[N+](=O)[O-])c1-c1ccccc1 | 13.2% |
| NC(CSC(=O)c1ccccc1)C(=O)O (centres undefined) | -14.2% |
| CCCCCCCCCCCCSC(=O)NCCC | -3.75% |
| O=[N+]([O-])c1cc(N(c2ccccc2)c2ccccc2)cc([N+](=O)[O-])c1 | 2.05% |
| N#CC(CC(=O)NN)C(=O)NN (centres undefined) | -20.4% |

Test: NCI Yeast Anticancer Drug Screen. Data for the mec2-1 strain (AID 157)
Settings: S. cerevisiae mec2-1 strain, at 50.0 µM, stronger effect = higher value
Outline: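 Test agents were screened against the mec2-1 yeast strain, with defined DNA repair or cell cycle alteration. Growth was scored as inhibition against vehicle-only controls.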

| SMILES | growth inhibition |
| --- | --- |
| CCCCCCCCCCCCCCCCCCCCOC1OC(COC(C)=O)C(OC(C)=O)C(OC(C)=O)C1OC(C)=O (centres undefined) | -14.2% |
| O=C1/C(=C/c2ccc(Cl)cc2)CCC1CCN1CCOCC1 (centres undefined) | 40.5% |
| Nc1ccc2c(c1)NCC2 | -45.7% |
| N#CCCN(C1=NN(C(=O)CC(=O)Nc2cccc(Cl)c2)C(c2ccccc2)C1)c1ccccc1Cl (centres undefined) | -28.8% |
| COC1=NCc2ccccc2-c2ccccc21 | -21.2% |
| CNc1nnnn1C1OC(CO)C(O)C1O (centres undefined) | -8.9% |
| Cc1cc(C(=O)NN)no1 | -4.4% |
| Cn1c(=O)c2c(nc(CCCCCCCCc3nc4c(c(=O)n(C)c(=O)n4C)n3C)n2C)n(C)c1=O | 19.9% |
| S=C1Cc2c([nH]c3ccccc23)-c2ccccc2N1 | 26.6% |
| CCC1OC(=O)CC(O)C(C)C(OC2OC(C)CC(N(C)C)C2O)C(CC=O)CC(C)C(=O)/C=C/C2(C)OC2C1C (centres undefined) | -7.55% |
| CC(C)CCC(=O)OC/C(=N\Nc1ccc([N+](=O)[O-])cc1[N+](=O)[O-])c1ccc(-c2ccccc2)cc1 | 12.5% |
| CC(O)CN1CCCC1 (centres undefined) | -21.9% |
| COc1cc(CC2C(=O)OCC2C2(c3ccc4c(c3)OCO4)SCCCS2)cc(OC)c1OC (centres undefined) | 8.3% |
| O=C1CN(C(=O)Nc2ccccc2)c2ccccc2N1 | -25.5% |
| COc1cc(CCl)c(OC)cc1Cl | 0.9% |
| CN(C)CCCN1c2ccccc2Sc2cnccc21 | -8.2% |
| O=C1CSc2nc3ccc(Br)cc3c(=O)n21 | 9.1% |
| CC(C)(C)c1ccnc(C(O)(C(F)(F)F)C(F)(F)F)c1 | -12.2% |
| N/C(=N\N=C\C1CC2C=CC1C2)NO (centres undefined) | -11.4% |
| CC1SC2=NC3=C(c4ccccc4C3=O)C(c3ccc(Br)cc3)N2C1=O (centres undefined) | -15.9% |

| SMILES | growth inhibition |
| --- | --- |
| CC(C)C(O)C[N+](=O)[O-] (centres undefined) | 6.8% |
| Cc1cc2nc3c(=O)[nH]c(=O)nc-3n(CCOC(=O)CCC(=O)O)c2cc1C | 9.45% |
| Cc1cc(=O)c2c(Br)ccc(Br)c2[nH]1 | -16.1% |
| CC(C=O)CCC(C)(O)C=O (centres undefined) | -7.8% |
| c1ccc(CC2=NCCc3ccccc32)cc1 | -28.3% |
| NC(=O)c1ccccc1NC(=O)C(=O)C(c1cnc2ccc([N+](=O)[O-])cc2n1)[N+](=O)[O-] (centres undefined) | -1.1% |
| CCCOC(=O)CC(CC(=O)OCCC)C(=O)OCCC | 0.55% |
| CN(C)NC1=C([N+](=O)[O-])C=NN(c2ccccc2)C1 | -1.15% |
| O=C1c2ccc3ccccc3c2C(=O)c2ccc3ccccc3c21 | -4.5% |
| Clc1nnc(-c2ccccc2)s1 | 2.85% |
| CCCCc1ccc2[n+](c1)C(C(=O)OCC)=PC2 (centres undefined) | -36.8% |
| COC(=O)/C(=N/O)C(C(=O)C=C(C)C)C(=O)C(=O)Nc1nc2ccc([N+](=O)[O-])cc2s1 (centres undefined) | -4.55% |
| COCOS(C)(=O)=O | -14.3% |
| COC(=O)C1CC[N-]CC1.COC(=O)C1CC[N-]CC1.[Cl][Pt+2][Cl] | 6.9% |
| Cc1cccc(C)[n+]1[O-] | 5.25% |
| NC(=S)n1nc(-c2ccccc2)c(N=Nc2ccccc2[N+](=O)[O-])c1-c1ccccc1 | 2.5% |
| NC(CSC(=O)c1ccccc1)C(=O)O (centres undefined) | -3.45% |
| CCCCCCCCCCCCSC(=O)NCCC | -2.05% |
| O=[N+]([O-])c1cc(N(c2ccccc2)c2ccccc2)cc([N+](=O)[O-])c1 | -12.4% |
| N#CC(CC(=O)NN)C(=O)NN (centres undefined) | -8.9% |
